Assay outcomes (PubChem BioAssay)
A selection: hits, their analogues and other compounds. The true share with any hit is near 3.4%.
ssDAF12 agonist – activates DAF-12 receptor from parasite S. stercoralis; AID 652126; 370,000 compounds, 1% hits; HEK293 ssDAF-12/GRIP1 lit1-tk-luc reporter, luminescence; % of 3 µM dafachronic acid response; activation, % at 6.8 µM;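 active means activation above the mean over all tested compounds plus 3 SD, cut at about 0.9% in these data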;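 further: 0% = DMSO-only wells and 100% = 3 µM delta7-dafachronic acid wells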
hcDAF-12 act – H. contortus DAF-12 activation, primary screen; AID 652067; 370,000 compounds, 1.4% hits; HEK293 hcDAF-12 lit1-tk-luc reporter, luminescence; 0% DMSO, 100% Δ7-dafachronic acid; activation, % at 6.8 µM;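 active means activation above the mean of all tested compounds plus 3 SD, cut at about 5.5% in these data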;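 further: 100% = response to 3 µM Δ7-dafachronic acid high control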
hgDAF-12 ag – agonists of H. glycines DAF-12 nuclear receptor; HEK293 GAL4-hgDAF12 UAS-luciferase reporter, agonist luminescence; normalized to butyrate control; activation, % at 6.8 µM; 370,000 compounds, 1.8% hits; AID 687014;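 active means activation above a cutoff set at the mean of all screened compounds plus 3 SD, cut at about 10% in these data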;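 further: 0% = DMSO wells and 100% = sodium butyrate wells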
NF-kB neuron act – NF-kB expression increase, human neuronal cells; AID 1239; fold change at 12.5 µM; 190,000 compounds, 1.6% hits; NF-kB reporter expression; active compounds read high; in the data active means fold change above about 3.3
APP 5'UTR act – activates APP 5'UTR luciferase reporter; SH-SY5Y APP 5'UTR luciferase reporter, luminescence; zero percent = DMSO vehicle wells; activation, % at 2 µM; 190,000 compounds, 1% hits; AID 1276;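 active means activation above a set limit, based on mean plus 3 SD of controls, cut at about 140% in these data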
hgDAF12 conf – hgDAF-12 agonism, confirmation assay | shares compounds with hgDAF-12 ag | HEK293 GAL4-hgDAF12 luciferase reporter, agonist mode; percent of butyrate response | activation, % at 6.8 µM | 3,300 compounds, 80% hits;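 active means mean activation over triplicate wells above the hit cutoff derived from the earlier primary screen, cut at about 11% in these data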;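 further: 0% = DMSO low control and 100% = 2 mM sodium butyrate high control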
LXR ag 2 – counter-screen for DAF-12 agonists: agonists of human LXR-beta; AID 743051; activation, % at 6.8 µM; shares compounds with hgDAF-12 ag; HEK293 Gal4-LXR luciferase reporter, 24 h; 3,300 tested, under 10 active;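 active means mean activation of the triplicate above a set limit carried over from the primary screen, none filed active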
Target sequence (P55055 whole entry, looked up, the tested form may be a part): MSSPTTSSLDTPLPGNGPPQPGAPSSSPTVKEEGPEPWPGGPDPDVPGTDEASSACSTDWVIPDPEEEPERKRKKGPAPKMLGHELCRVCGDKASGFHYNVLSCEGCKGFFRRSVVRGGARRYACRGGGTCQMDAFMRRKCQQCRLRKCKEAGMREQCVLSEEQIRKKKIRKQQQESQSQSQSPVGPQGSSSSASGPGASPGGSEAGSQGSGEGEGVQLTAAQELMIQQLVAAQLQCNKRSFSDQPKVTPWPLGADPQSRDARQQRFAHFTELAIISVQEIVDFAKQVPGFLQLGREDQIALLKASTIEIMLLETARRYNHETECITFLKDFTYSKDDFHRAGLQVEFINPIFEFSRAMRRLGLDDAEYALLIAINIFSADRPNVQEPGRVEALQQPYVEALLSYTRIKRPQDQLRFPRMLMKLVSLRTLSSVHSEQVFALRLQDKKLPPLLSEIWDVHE
The depositor's hits bear a star.

CCCC1CCC2(CC1)CCC2OC(=S)Nc1ccccc1C(F)(F)F (configuration not stated) was read as ssDAF12 agonist -1, hcDAF-12 act -1 and hgDAF-12 ag 3.
For CCc1ccc(-c2cc(C(=O)N/N=C/c3ccco3)[nH]n2)cc1 the results were ssDAF12 agonist 0, hcDAF-12 act 4, hgDAF-12 ag 14*, NF-kB neuron act 1.7, APP 5'UTR act 8, hgDAF12 conf 3 and LXR ag 2 0.
`O=C1N(CCCO)CCC12CCC(c1ccccc1)CC2` (configuration not stated) gave ssDAF12 agonist 0, hcDAF-12 act -2 and hgDAF-12 ag 6.
COc1ccccc1C(=O)NNC(=O)c1ccc2ccccc2c1 was read as ssDAF12 agonist -1, hcDAF-12 act 0 and hgDAF-12 ag 0.
CCc1nc2oc3cc(OC)ccc3c(=O)c2c(=O)n1-c1ccccc1 was read as ssDAF12 agonist -1, hcDAF-12 act 0, hgDAF-12 ag 3, NF-kB neuron act 1.5 and APP 5'UTR act 5.
`Cc1ccc(N=Nc2ccc(O)cc2)c(Br)c1` gave ssDAF12 agonist 1, hcDAF-12 act 5, hgDAF-12 ag 15*, hgDAF12 conf 16* and LXR ag 2 1.
`COc1ccc(N=Nc2c(C)[nH]c3ccccc23)cc1` gave ssDAF12 agonist -1, hcDAF-12 act 3 and hgDAF-12 ag 4.
`O=c1/c(=C\c2ccc3c(c2)OCO3)sc2n1CCCN=2` gave ssDAF12 agonist 0, hcDAF-12 act 3, hgDAF-12 ag 19*, NF-kB neuron act 4.7*, APP 5'UTR act 94, hgDAF12 conf 14* and LXR ag 2 1.
`O=[N+]([O-])c1ccc(Cn2ccc3ccc(-c4ccc5ccn(Cc6ccccc6)c5c4)cc32)cc1` gave ssDAF12 agonist 0, hcDAF-12 act 0 and hgDAF-12 ag 1.
Cc1ccc(NCCC(=O)c2cccs2)cc1C was read as ssDAF12 agonist 1, hcDAF-12 act 4, hgDAF-12 ag 15*, NF-kB neuron act 1.6, APP 5'UTR act 82, hgDAF12 conf 15* and LXR ag 2 1.
Cc1ccccc1Nc1nnc(SCC2CCCCO2)s1 (configuration not stated) was read as ssDAF12 agonist 0, hcDAF-12 act 2, hgDAF-12 ag 15*, NF-kB neuron act 6.1*, APP 5'UTR act 146*, hgDAF12 conf 17* and LXR ag 2 1.
O=C(Nc1ccc2c(c1)OCO2)c1n[nH]c(=O)c2ccccc12 was read as ssDAF12 agonist -1, hcDAF-12 act 2, hgDAF-12 ag 18*, hgDAF12 conf 9 and LXR ag 2 1.
COc1ccccc1NS(=O)(=O)c1cccc(NC(=O)c2cc3ccccc3oc2=O)c1 was read as ssDAF12 agonist 0, hcDAF-12 act 5, hgDAF-12 ag 16*, NF-kB neuron act 2.8, APP 5'UTR act 97, hgDAF12 conf 13* and LXR ag 2 0.
`CS(=O)(=O)N[C@@H]1C[C@@H]2O[C@@H](CO)CC[C@@H]2O[C@@H]1CCc1ccc(/C=C/c2ccccc2)cc1` gave ssDAF12 agonist -1, hcDAF-12 act 1 and hgDAF-12 ag 1.
CC[C@H](CCCc1ccccc1OC)CCS(=O)(=O)N(C)C was read as ssDAF12 agonist -2, hcDAF-12 act -2 and hgDAF-12 ag -1.
For O=C(COC(=O)c1ccccc1C(=O)c1ccccc1)NCc1ccc(F)cc1 the results were ssDAF12 agonist -1, hcDAF-12 act -1, hgDAF-12 ag 16*, NF-kB neuron act 1.1, APP 5'UTR act 3, hgDAF12 conf 2 and LXR ag 2 0.
`C/C(CC(=O)Nc1ccc(C)c(Cl)c1)=N\NC(=O)c1ccccn1` gave ssDAF12 agonist 0, hcDAF-12 act 5, hgDAF-12 ag 14*, hgDAF12 conf 7 and LXR ag 2 0.
For COc1ccc(S[C@]2(C(=O)N3CCN(c4ncccn4)CC3)CC(=O)N(c3ccsc3)[C@@H]2c2ccc(OC)cc2)cc1 the results were ssDAF12 agonist -1, hcDAF-12 act -3 and hgDAF-12 ag 3.
